tim10-1 inh = tim10-1 yeast growth inhibition; S. cerevisiae tim10-1 ts strain growth, BacTiter-Glo, 24 h; inhibition, % at 20 µM; 2.2% of 330,000 active;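 active = inhibition of at least 40%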;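 also: mutant grown at 25 °C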
NALP1 inh = NALP1 inhibition; S. cerevisiae NALP1/ASC/caspase-1 growth, X-gal OD620, 72 h; inhibition, % at 10 µM; 0.61% of 280,000 active; in the data active = inhibition mostly above about 24%, no sharp cut-off; inactive = mostly below about 32%
TIM10 inh = inhibits growth of TIM10 yeast strain; S. cerevisiae TIM10 strain growth, BacTiter-Glo luminescence, 24 h; inhibition, % at 10 µM; 1.4% of 330,000 active;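 active = inhibition of 40% or more at the single tested concentration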;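 also: wild-type TIM10 isogenic control strain grown at permissive 25 °C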
NLRP3 yeast inh = NALP3 inhibition in yeast. 0.39% of 330,000 active. AID 2825. inhibition, % at 10 µM. Yeast reconstituted NLRP3/ASC/caspase-1, beta-gal luminescence, 24 h;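 active = inhibition of 50% or more; inactive = inhibition below 50%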
tim23-1 inh = growth inhibitors of tim23-1 mutant yeast; S. cerevisiae tim23-1 growth, BacTiter-Glo luminescence, 24 h; inhibition, % at 20 µM; 1.3% of 330,000 active;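 active = growth inhibition of the mutant yeast at or above 50%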;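 also: temperature-sensitive mutant grown at 25 °C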
tim10-1 confirm = tim10-1 yeast growth inhibition, confirmed | shares compounds with tim10-1 inh | S. cerevisiae tim10-1 ts strain growth, BacTiter-Glo, 24 h | inhibition, % at 20 µM | 56% of 7,400 active;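 active = inhibition of yeast growth at or above a set limit in either of two repeat tests at 20 µM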;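 also: tim10-1 mutant grown at permissive 25 °C to find synthetic lethal compounds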
TIM10 conf = confirmation of TIM10 yeast growth inhibitors; shares compounds with TIM10 inh; S. cerevisiae tim10 strain growth, BacTiter-Glo luminescence, 24 h; inhibition, % at 10 µM; 63% of 4,600 active; AID 463215;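 active = inhibition of yeast growth at or above a set limit in either of two replicates at 10 µM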; also: this counterscreen used the strain with wild-type TIM10
tim23-1 conf = tim23-1 yeast growth inhibition, confirmed; shares compounds with tim23-1 inh; S. cerevisiae tim23-1 growth, BacTiter-Glo luminescence, 24 h; inhibition, % at 20 µM; 83% of 4,400 active;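 active = inhibition above about 39% in either of two replicate wells at 20 µM, limit read from the data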;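 also: temperature-sensitive tim23-1 mutant grown at 25 °C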
Numbers stand for hits; 0 = inactive; - = not tested or not shown. Sampled rows, rich in hits. Any-hit rate of the full collection: about 4.1%.

SMILES	tim10-1 inh	NALP1 inh	TIM10 inh	NLRP3 yeast inh	tim23-1 inh	tim10-1 confirm	TIM10 conf	tim23-1 conf
CCSc1nc2ccccc2n1C(=O)/C=C/c1ccc(OC)c(OC)c1	58	0	0	0	51	44	-	54
Cc1ccc(N=C(NOC(=O)c2ccccc2)c2nonc2N)c(C)c1	46	0	49	0	57	49	40	41
N#Cc1c2ccc([N+](=O)[O-])cc2[n+]([O-])n1-c1ccccc1	61	-	66	0	75	0	66	0
Nc1nonc1-n1nnc(C(=O)N/N=C/c2cc(Br)ccc2O)c1CNc1ccccc1	61	0	48	0	51	0	54	54
Cc1c(C(=O)Nc2ccc(C(=O)Nc3ccccc3)cc2)cccc1[N+](=O)[O-]	0	0	0	0	0	-	-	-
CCc1ccccc1NC(=O)CNC(=O)CNC(=O)c1cccs1	0	-	0	0	0	-	-	-
COc1ccccc1N1C(=O)CC(Sc2nccc(C)n2)C1=O (stereo unspecified)	0	0	0	0	0	-	-	-
O=C(Nc1ccc(Cl)cc1)C1CCN(C(=O)c2cccs2)CC1	0	0	0	0	0	-	-	-
CCc1ccc2c(c1)C1(NN=C(c3ccc(C)cc3)S1)C(=O)N2 (stereo unspecified)	92	0	40	0	83	88	0	81
CC(C)c1cc(C(=O)NNC(=S)NCc2ccco2)c(O)c(C(C)C)c1	55	0	57	0	54	57	0	66
COc1ccc2cc3cc(C(=O)N4CCN(c5ccccn5)CC4)oc3nc2c1	44	0	55	0	54	0	59	0
N/C(=N\OC(=O)c1cccc(Cn2cc(C(F)(F)F)ccc2=O)c1)c1ccc(Cl)cc1	44	0	0	0	51	56	-	60
COCCSc1nc(N)c2c3c(sc2n1)CN(C)CC3	0	0	0	0	0	-	-	-
COC(=O)c1cc(NC2c3ccccc3C(=O)N2CCN2CCOCC2)cc(C(=O)OC)c1 (stereo unspecified)	0	0	0	0	0	-	-	-
Oc1c(C(c2ccccn2)N2CCC(Cc3ccccc3)CC2)cc(Cl)c2cccnc12 (stereo unspecified)	43.4	0	0	0	54.9	0	-	68.5
COc1cc(NC(=O)c2cc(-c3ccccc3)on2)cc(OC)c1OC	0	0	0	0	0	-	-	-
Cc1cc(C)cc(N=Cc2ccc([N+](=O)[O-])s2)c1	56	0	83	0	55	71	86	74
O=C1[C@@H]2CSCN2C(=O)CN1Cc1c(F)cccc1Cl	0	0	0	0	0	-	-	-
OC(COc1cccc2ccccc12)CN1CCN(c2ccc(Cl)cc2)CC1 (stereo unspecified)	0	0	0	0	0	-	-	-
CC/C(=N\NC(=S)Nc1ccc(OC)cc1)c1ccc(OC(F)F)cc1	54	0	0	0	53	46	-	43
O=c1oc(-c2ccc(Br)o2)nc2ccccc12	46	0	0	0	54	0	-	60
O=C(Oc1ccc(Br)cc1C(=O)/C=C/c1ccccc1F)c1ccco1	41	-	70	0	60	40	62	43
COc1cccc2sc3ccc(C#Cc4ccc(N)cc4)cc3c(=O)c12	0	0	0	0	0	-	-	-
c1ccc(CCc2nc(-c3ccccc3)no2)cc1	0	0	0	0	0	-	-	-
CC(CCc1ccccc1)NC(=O)Cn1cccc1C(=O)c1ccccc1 (stereo unspecified)	0	0	0	0	0	-	-	-
COc1ccc(NC(=O)/C(Cl)=C(/Cl)S(=O)Cc2ccc(Cl)cc2)cn1 (stereo unspecified)	50	0	67	0	73	46	90	68
O=C(CCNC(=O)c1ccco1)Nc1ccccc1N1CCOCC1	0	0	0	0	0	-	-	-
CCCOc1ccc(C2=CSC3=NCCN23)cc1	0	0	0	0	0	-	-	-
C[C@]12CCC(=O)CC1CCC1C2CC[C@@]2(C)C1CC[C@@]21CCO1 (stereo partly specified)	0	0	0	0	0	-	-	-
COc1ccc2c3n(nc2c1)CCN=C3c1cc(Cl)c(N)c(Cl)c1	42	-	0	0	55	0	-	51

Screening results as filed in PubChem.
